# In the supplement of paper PMC10849652:
# About 8,800 targets were measured; listed, in parts, are those with a hit and a random draw of the rest. About 0.5% of all pairs of compound and target were hits. A number with no mark means an inactive call.
# Legend:
# Assay in all cases: log2 fold change, soluble protein after heating vs DMSO (PISA); higher = thermal stabilisation; K562 lysate, 10 uM; active = over 0.2 and 3.5 SD of the protein, either way, in both replicates (recomputed)
# alvocidib = compound: CN1CC[C@H](c2c(O)cc(O)c3c(=O)cc(-c4ccccc4Cl)oc23)[C@H](O)C1 [alvocidib]
# Procedure, shortened: (§1)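 Pellets of K562 cells were dounce-homogenised in PBS pH 7.4 with 1 mM MgCl2, and the crude extract was held at 1 mg/mL protein for a 30 min treatment with 10 μM compound. Aliquots were heated for 3 min over 48°C-58°C and pooled before NP-40 was added to 0.5% at 4°C. The supernatant from 21,000xg for 90 min was quantified by TMTpro 16plex LC-MS/MS with channel sums equalised. Values are reported from duplicates as log-two fold change in thermal stability relative to solvent controls.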
# Tubastatin A = compound: CN1CCc2c(c3ccccc3n2Cc2ccc(C(=O)NO)cc2)C1 [Tubastatin A]
# Procedure, shortened: as §1
# [1] = compound: CNC(=O)C1=CC=CC=C1NC2=NC(=NC=C2Cl)NC3=C(C=C(C=C3)N4CCOCC4)OC
# Procedure, shortened: as §1
# defactinib = compound: CNC(=O)c1ccc(Nc2ncc(C(F)(F)F)c(NCc3nccnc3N(C)S(C)(=O)=O)n2)cc1 [defactinib]
# Procedure, shortened: as §1
# [2] = compound: CNc1nc(-c2ccc3c(N)n[nH]c3c2)cc(N2C[C@@H](C(=O)NC3CCCCC3)CC[C@H]2C)n1
# Procedure, shortened: as §1
# encorafenib = compound: COC(=O)N[C@@H](C)CNc1nccc(-c2cn(C(C)C)nc2-c2cc(Cl)cc(NS(C)(=O)=O)c2F)n1 [encorafenib]
# Procedure, shortened: as §1
# [3] = compound: COC(=O)[C@H](CCSC)NC(=O)C1=C(C=C(C=C1)NC[C@H](CS)N)C2=CC=CC=C2
# Procedure, shortened: as §1
# alisertib = compound: COc1cc(Nc2ncc3c(n2)-c2ccc(Cl)cc2C(c2c(F)cccc2OC)=NC3)ccc1C(=O)O [alisertib]
# Procedure, shortened: as §1
# [4] = compound: COc1cc2nc(-c3cc(F)ccc3O)nc(N[C@@H]3CNC[C@H]3C(C)(C)O)c2cc1OC
# Procedure, shortened: as §1
# gefitinib = compound: COc1cc2ncnc(Nc3ccc(F)c(Cl)c3)c2cc1OCCCN1CCOCC1 [gefitinib]
# Procedure, shortened: as §1
# lapatinib = compound: CS(=O)(=O)CCNCc1ccc(-c2ccc3ncnc(Nc4ccc(OCc5cccc(F)c5)c(Cl)c4)c3c2)o1 [lapatinib]
# Procedure, shortened: as §1
# pictilisib = compound: CS(=O)(=O)N1CCN(Cc2cc3nc(-c4cccc5[nH]ncc45)nc(N4CCOCC4)c3s2)CC1 [pictilisib]
# Procedure, shortened: as §1
# crizotinib = compound: C[C@@H](Oc1cc(-c2cnn(C3CCNCC3)c2)cnc1N)c1c(Cl)ccc(F)c1Cl [crizotinib]
# Procedure, shortened: as §1
# [5] = compound: C[C@H](C1=CC=C(C=C1)C(=O)NC2=C3C=CNC3=NC=C2)N
# Procedure, shortened: as §1
# duvelisib = compound: C[C@H](Nc1ncnc2nc[nH]c12)c1cc2cccc(Cl)c2c(=O)n1-c1ccccc1 [duvelisib]
# Procedure, shortened: as §1
# gandotinib = compound: Cc1cc(Nc2cc(CN3CCOCC3)c3nc(C)c(Cc4ccc(Cl)cc4F)n3n2)n[nH]1 [gandotinib]
# Procedure, shortened: as §1
# tozasertib = compound: Cc1cc(Nc2cc(N3CCN(C)CC3)nc(Sc3ccc(NC(=O)C4CC4)cc3)n2)n[nH]1 [tozasertib]
# Procedure, shortened: as §1
# doramapimod = compound: Cc1ccc(-n2nc(C(C)(C)C)cc2NC(=O)Nc2ccc(OCCN3CCOCC3)c3ccccc23)cc1 [doramapimod]
# Procedure, shortened: as §1
# bafetinib = compound: Cc1ccc(NC(=O)c2ccc(CN3CC[C@H](N(C)C)C3)c(C(F)(F)F)c2)cc1Nc1nccc(-c2cncnc2)n1 [bafetinib]
# Procedure, shortened: as §1
# [6] = compound: Cc1cccc(CC(=O)N2CCc3c2ccc(-c2cn(C)c4ncnc(N)c24)c3F)n1
# Procedure, shortened: as §1
# Sequence of UniProt P52732 (P52732 whole entry, looked up): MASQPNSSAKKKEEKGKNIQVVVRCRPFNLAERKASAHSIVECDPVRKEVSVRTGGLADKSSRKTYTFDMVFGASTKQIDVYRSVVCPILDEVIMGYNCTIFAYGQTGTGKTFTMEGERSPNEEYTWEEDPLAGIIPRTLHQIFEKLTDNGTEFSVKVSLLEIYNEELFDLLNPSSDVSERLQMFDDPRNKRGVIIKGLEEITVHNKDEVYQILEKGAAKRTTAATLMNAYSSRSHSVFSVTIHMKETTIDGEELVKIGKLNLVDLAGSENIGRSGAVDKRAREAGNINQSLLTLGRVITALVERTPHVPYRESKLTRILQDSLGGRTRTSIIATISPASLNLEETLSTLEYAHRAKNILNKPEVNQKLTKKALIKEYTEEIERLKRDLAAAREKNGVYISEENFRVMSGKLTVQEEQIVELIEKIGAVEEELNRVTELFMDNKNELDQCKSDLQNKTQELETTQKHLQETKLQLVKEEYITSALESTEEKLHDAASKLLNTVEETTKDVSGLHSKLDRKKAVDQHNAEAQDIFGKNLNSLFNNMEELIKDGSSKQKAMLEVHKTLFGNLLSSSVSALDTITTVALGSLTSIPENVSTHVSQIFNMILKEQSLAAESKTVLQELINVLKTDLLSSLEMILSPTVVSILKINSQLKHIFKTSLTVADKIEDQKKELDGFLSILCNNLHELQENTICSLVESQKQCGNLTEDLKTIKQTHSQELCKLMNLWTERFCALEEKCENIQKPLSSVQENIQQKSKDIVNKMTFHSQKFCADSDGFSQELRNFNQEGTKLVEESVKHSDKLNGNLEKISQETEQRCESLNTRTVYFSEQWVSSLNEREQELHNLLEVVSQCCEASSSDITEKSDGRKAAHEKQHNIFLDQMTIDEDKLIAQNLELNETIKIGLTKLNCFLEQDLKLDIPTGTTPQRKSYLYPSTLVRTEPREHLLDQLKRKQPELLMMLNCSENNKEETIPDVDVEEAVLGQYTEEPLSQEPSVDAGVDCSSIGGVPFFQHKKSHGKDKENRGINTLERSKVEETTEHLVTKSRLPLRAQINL
# Sequence of UniProt Q14657 (Q14657 whole entry, looked up): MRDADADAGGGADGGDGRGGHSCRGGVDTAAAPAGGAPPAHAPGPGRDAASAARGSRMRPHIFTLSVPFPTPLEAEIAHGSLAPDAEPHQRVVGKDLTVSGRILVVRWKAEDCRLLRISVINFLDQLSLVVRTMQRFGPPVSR
# Sequence of UniProt Q9HAP2 (Q9HAP2 whole entry, looked up): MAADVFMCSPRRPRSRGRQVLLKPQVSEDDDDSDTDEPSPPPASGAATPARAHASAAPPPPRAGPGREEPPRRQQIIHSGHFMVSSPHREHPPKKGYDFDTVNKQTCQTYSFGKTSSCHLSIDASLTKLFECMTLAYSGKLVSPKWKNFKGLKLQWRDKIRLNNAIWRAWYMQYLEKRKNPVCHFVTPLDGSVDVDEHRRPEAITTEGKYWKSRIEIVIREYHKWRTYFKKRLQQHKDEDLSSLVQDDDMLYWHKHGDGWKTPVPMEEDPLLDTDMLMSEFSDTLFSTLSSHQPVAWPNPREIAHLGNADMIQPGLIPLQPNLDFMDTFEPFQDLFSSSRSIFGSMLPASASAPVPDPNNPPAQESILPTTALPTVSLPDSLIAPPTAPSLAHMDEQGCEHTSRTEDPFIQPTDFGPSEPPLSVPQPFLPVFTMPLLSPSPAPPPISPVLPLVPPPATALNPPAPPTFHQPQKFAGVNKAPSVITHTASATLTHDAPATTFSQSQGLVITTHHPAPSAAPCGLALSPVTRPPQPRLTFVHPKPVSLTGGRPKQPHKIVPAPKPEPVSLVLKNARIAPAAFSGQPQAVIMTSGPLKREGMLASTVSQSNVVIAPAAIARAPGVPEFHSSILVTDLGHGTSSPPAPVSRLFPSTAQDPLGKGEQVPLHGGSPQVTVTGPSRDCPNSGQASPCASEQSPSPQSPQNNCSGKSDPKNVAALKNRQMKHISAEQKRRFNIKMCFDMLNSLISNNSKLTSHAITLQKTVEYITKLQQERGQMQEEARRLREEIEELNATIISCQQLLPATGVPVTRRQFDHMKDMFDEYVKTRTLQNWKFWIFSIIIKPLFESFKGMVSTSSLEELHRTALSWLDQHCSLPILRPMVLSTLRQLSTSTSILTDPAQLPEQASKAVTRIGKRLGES
# Sequence of UniProt Q1ED39 (Q1ED39 whole entry, looked up): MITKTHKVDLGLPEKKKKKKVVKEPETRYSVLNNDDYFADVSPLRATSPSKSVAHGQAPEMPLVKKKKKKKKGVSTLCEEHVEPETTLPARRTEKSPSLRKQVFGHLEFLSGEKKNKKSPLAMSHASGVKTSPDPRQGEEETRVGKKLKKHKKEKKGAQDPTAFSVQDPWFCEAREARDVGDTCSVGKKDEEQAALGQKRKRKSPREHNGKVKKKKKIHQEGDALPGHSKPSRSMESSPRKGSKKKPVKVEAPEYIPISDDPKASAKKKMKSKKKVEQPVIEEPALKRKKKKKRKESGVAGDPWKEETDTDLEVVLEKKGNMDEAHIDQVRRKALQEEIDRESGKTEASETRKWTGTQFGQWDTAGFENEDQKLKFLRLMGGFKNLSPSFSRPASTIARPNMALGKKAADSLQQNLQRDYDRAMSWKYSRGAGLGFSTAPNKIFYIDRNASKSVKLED
# Sequence of UniProt Q92615 (Q92615 whole entry, looked up): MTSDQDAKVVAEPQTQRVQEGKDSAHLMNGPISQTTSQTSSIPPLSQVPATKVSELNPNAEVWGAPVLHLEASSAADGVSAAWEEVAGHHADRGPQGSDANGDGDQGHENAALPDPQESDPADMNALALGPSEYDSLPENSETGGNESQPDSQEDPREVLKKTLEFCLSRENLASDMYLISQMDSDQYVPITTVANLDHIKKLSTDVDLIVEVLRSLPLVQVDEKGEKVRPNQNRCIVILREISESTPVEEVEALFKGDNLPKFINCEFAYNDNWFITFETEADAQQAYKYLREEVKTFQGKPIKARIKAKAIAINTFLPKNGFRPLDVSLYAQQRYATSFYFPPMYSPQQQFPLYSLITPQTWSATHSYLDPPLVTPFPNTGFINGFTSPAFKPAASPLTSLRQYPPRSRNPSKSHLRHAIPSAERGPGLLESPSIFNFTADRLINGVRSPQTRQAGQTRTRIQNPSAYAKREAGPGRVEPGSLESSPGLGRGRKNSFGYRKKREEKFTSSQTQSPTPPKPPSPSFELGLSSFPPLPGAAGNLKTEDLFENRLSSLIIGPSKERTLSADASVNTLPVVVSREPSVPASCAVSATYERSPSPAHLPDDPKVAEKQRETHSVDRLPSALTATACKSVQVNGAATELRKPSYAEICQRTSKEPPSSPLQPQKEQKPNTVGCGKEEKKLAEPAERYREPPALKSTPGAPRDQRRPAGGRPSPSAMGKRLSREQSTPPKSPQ
# Sequence of UniProt Q8WVR3 (Q8WVR3 whole entry, looked up): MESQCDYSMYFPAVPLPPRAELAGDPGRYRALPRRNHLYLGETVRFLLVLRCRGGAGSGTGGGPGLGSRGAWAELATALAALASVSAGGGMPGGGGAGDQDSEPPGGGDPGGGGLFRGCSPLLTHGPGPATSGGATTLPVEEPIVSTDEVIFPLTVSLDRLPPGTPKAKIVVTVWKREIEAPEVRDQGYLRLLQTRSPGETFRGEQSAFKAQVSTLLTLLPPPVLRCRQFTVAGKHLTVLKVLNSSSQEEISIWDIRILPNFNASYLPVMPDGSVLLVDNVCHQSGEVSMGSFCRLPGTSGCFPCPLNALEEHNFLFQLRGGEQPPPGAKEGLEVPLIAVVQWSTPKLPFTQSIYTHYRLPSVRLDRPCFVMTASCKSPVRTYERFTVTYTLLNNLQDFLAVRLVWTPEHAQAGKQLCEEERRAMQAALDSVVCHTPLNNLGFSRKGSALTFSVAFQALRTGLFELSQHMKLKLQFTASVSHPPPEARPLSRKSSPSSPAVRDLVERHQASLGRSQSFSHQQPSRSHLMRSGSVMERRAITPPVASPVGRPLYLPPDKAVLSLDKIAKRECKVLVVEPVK
# Sequence of UniProt P27816 (P27816 whole entry, looked up): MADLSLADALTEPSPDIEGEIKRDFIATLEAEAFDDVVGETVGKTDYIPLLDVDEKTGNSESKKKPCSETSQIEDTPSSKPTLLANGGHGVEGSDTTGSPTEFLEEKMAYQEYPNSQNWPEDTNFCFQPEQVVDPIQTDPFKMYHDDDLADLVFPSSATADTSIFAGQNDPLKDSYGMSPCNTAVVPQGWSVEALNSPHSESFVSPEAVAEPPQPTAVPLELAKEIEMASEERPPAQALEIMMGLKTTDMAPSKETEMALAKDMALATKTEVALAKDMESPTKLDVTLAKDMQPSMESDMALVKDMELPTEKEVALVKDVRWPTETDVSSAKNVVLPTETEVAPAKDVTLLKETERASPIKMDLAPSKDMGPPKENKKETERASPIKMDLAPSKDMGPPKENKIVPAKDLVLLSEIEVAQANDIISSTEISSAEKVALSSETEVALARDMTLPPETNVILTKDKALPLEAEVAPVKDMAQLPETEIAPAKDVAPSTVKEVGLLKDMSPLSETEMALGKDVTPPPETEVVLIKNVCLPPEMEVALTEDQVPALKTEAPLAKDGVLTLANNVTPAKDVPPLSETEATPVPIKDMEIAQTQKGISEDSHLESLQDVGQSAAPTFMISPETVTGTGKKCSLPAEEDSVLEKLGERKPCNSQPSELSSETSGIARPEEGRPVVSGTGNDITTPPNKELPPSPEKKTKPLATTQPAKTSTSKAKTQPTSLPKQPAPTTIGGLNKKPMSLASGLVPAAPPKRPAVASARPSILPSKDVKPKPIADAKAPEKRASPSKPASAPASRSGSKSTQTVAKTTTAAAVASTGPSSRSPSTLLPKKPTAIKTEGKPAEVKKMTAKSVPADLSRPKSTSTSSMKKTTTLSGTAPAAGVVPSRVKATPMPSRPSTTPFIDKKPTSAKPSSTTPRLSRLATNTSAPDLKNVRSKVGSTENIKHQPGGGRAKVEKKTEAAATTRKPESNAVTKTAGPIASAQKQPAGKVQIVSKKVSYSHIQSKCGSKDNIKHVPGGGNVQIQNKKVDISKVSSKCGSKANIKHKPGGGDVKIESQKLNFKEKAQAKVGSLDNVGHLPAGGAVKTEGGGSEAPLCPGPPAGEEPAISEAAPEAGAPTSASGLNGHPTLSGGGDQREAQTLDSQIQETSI
Target,log2 fold change (alvocidib),log2 fold change (Tubastatin A),log2 fold change [1],log2 fold change (defactinib),log2 fold change [2],log2 fold change (encorafenib),log2 fold change [3],log2 fold change (alisertib),log2 fold change [4],log2 fold change (gefitinib),log2 fold change (lapatinib),log2 fold change (pictilisib),log2 fold change (crizotinib),log2 fold change [5],log2 fold change (duvelisib),log2 fold change (gandotinib),log2 fold change (tozasertib),log2 fold change (doramapimod),log2 fold change (bafetinib),log2 fold change [6]
MAPKAPK5 (UniProt Q8IW41),0.055,0,0.006,0.003,-0.089,-0.074,-0.125,-0.006,0.01,0.019,0.05,-0.008,-0.085,0.111,0.04,-0.07,-0.004,0.015,0.019,-0.053
LAGE3 (UniProt Q14657),-0.013,0.004,-0.001,-0.194,-0.035,0.047,-0.076,0.224,-0.042,0.107,0.002,-0.032,-0.014,0.04,-0.12,-0.013,0.043,0.009,0.084,0.013
MRPL12 (UniProt P52815),0.066,0.117,0.06,0.096,0.037,0.003,-0.079,0.115,-0.01,-0.153,0.094,-0.019,0.086,-0.1,0.011,0,0.077,-0.031,-0.073,0.035
MAP4 (UniProt P27816),-0.023,0.043,0.016,-0.02,0.037,-0.024,-0.031,-0.007,0.014,-0.02,-0.002,0.012,0.013,-0.032,-0.004,0.058,-0.014,-0.044,0.018,-0.007
KIF4A (UniProt O95239),0.006,-0.145,0.022,0.006,0.005,-0.014,0.154,-0.041,-0.035,-0.018,0.007,-0.002,-0.043,0.012,-0.029,-0.061,0.021,0,-0.066,-0.006
LARP4B (UniProt Q92615),0.001,-0.118,0.005,0.023,-0.027,0.024,0.015,0.025,-0.013,-0.006,0.01,0.016,-0.019,-0.051,-0.033,0.029,-0.009,-0.044,-0.047,0.096
KNOP1 (UniProt Q1ED39),-0.004,0.151,0.062,0.413 (active),0.337,-0.023,0.022,-0.065,0.097,-0.03,-0.046,0.03,-0.068,0.004,0.022,0.027,-0.085,0.1,-0.06,-0.011
MAP11 (UniProt Q8WVR3),-0.117,-0.091,0.021,0.076,0.004,-0.058,-0.084,-0.001,-0.025,-0.046,-0.047,-0.028,-0.011,-0.102,-0.04,-0.06,-0.024,-0.024,-0.021,0.001
MIF (UniProt P14174),-0.109,0.545 (active),0.103,-0.05,-0.145,-0.028,-0.013,0.005,-0.006,0.068,0.04,0.06,-0.022,-0.258 (active),0.022,0.11,-0.057,0.008,0.383,0.024
KIFC1 (UniProt Q9BW19),-0.022,-0.15,-0.013,-0.003,0.024,-0.03,0.14,0.011,0.008,-0.01,-0.021,-0.013,-0.019,-0.016,-0.003,-0.05,0.047,0.021,-0.027,0.031
MICU1 isoform 3 (UniProt Q9BPX6),0.092,-0.065,0,0.026,-0.061,-0.037,-0.05,-0.025,-0.063,0.023,-0.052,-0.053,-0.107,0.253 (active),-0.007,-0.408 (active),0.049,-0.008,-0.077,-0.209
KIF15 (UniProt Q9NS87),-0.002,-0.058,0.006,-0.011,0.006,0.01,0.121,-0.013,-0.014,0.003,-0.02,0.006,-0.017,0,-0.002,-0.017,0.008,0.006,-0.025,0.033
MLXIP (UniProt Q9HAP2),-0.035,-0.016,-0.049,-0.029,-0.017,0.027,-0.016,0.002,-0.051,-0.047,-0.009,-0.049,-0.023,-0.052,-0.078,-0.032,0.019,0.009,-0.01,0.043
KIF11 (UniProt P52732),0.008,-0.107,0.035,-0.007,-0.022,0.034,0.032,-0.013,-0.003,0.016,0,0.021,0.001,-0.03,0.017,-0.042,0.006,0.014,-0.014,0.063
MAP7D3 (UniProt Q8IWC1),-0.063,0.015,0.037,-0.379 (active),-0.011,0.223,0.013,0.01,-0.02,0.017,0.033,0.01,-0.006,-0.055,-0.068,0.021,0.066,0.065,-0.128,0.06
LRPPRC (UniProt P42704),0.076,-0.091,0.011,0.037,-0.041,0.005,0.079,0.029,-0.006,-0.005,-0.01,0.048,-0.062,0.058,-0.005,-0.189,0.023,0.022,-0.008,0.045
